{
  "source": "paper PMC7862700",
  "about": "“An all-to-all approach to the identification of sequence-specific readers for epigenetic DNA modifications on cytosine”",
  "experiment_in_all_cases": "DAPPL (digital affinity profiling via proximity ligation, sequencing); 10 mM Tris-HCl pH 7.5, 50 mM NaCl, 1 mM DTT, 4% glycerol, room temperature, 30 min; GST-TFs on glutathione beads, 16-mer random dsDNA library, 0.1% formaldehyde crosslink after washing; high values mean tight binding",
  "conditions_in_all_cases": "protein: recombinant; tags: N-terminal GST; dsDNA, one strand shown",
  "key": {"[1]": {"molecular_target": "T1, GABPA (Homo sapiens, UniProt Q06546 1-454)", "T1 sequence": "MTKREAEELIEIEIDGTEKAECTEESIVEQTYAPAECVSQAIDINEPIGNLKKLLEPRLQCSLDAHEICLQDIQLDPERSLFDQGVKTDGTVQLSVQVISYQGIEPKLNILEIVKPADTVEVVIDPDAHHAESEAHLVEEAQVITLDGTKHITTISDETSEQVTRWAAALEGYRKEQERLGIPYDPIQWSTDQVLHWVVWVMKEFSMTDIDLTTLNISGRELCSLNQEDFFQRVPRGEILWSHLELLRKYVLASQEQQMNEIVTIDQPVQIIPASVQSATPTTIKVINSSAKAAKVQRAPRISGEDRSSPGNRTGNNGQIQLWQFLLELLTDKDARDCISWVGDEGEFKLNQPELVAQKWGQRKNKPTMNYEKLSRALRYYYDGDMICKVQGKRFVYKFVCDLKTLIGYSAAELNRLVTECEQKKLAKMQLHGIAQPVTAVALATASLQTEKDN", "how_it_was_run": "(§1)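 GST fusions of human transcription factors were expressed in yeast and captured with glutathione beads. Once given DNA barcodes and pooled alongside a tag-only sample, they were incubated for 30 min at room temperature with 200 nmole of a random double-stranded 16-mer DNA library in Tris/NaCl/DTT/glycerol buffer, then washed, crosslinked (0.1% formaldehyde), proximity-ligated, PCR-amplified and sequenced on an Illumina NextSeq500. The binding signal of each hexamer is its read frequency for a factor divided by its frequency for the tag-only sample.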"}, "[2]": {"molecular_target": "T2, ERG (Homo sapiens, UniProt P11308 1-479)", "T2 sequence": "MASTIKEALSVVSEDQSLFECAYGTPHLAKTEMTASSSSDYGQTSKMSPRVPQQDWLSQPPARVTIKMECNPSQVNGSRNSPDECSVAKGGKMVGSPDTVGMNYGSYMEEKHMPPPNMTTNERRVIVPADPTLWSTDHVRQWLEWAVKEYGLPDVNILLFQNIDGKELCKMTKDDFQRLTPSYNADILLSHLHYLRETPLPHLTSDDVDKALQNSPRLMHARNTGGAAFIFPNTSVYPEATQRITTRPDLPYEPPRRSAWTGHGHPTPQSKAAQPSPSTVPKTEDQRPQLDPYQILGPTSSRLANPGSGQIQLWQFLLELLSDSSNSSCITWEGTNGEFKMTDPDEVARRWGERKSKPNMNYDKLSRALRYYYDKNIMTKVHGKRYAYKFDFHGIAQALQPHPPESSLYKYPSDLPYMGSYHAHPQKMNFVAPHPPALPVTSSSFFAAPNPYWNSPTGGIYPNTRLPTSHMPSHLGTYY", "how_it_was_run": "as §1"}, "[3]": {"molecular_target": "T3, FEV (Homo sapiens, UniProt Q99581 1-238)", "T3 sequence": "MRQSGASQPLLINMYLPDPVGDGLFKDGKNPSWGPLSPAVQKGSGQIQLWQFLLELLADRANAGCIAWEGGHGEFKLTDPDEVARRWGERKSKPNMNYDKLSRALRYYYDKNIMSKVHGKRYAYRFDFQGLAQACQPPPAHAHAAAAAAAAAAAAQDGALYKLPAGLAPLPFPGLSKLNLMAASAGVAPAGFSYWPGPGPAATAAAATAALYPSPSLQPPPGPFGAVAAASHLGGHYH", "how_it_was_run": "as §1"}, "[4]": {"molecular_target": "T4, ELF5 (Homo sapiens, UniProt Q9UKW6-2 1-255)", "T4 sequence": "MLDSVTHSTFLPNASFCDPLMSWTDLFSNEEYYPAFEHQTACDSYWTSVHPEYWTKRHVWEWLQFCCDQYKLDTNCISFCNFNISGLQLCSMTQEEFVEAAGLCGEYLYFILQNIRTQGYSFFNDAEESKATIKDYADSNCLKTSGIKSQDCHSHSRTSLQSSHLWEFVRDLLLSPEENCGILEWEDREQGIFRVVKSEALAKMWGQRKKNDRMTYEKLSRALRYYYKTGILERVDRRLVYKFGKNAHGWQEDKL", "how_it_was_run": "as §1"}, "[5]": {"molecular_target": "T5, ETV3 (Homo sapiens, UniProt P41162-2 1-143)", "T5 sequence": "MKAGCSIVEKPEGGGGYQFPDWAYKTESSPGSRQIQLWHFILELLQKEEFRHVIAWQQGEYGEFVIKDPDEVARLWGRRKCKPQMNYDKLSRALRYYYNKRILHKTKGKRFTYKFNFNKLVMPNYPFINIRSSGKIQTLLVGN", "how_it_was_run": "as §1"}, "[6]": {"molecular_target": "ELF1 (Homo sapiens, UniProt P32519 1-619)", "sequence (P32519 whole entry)": "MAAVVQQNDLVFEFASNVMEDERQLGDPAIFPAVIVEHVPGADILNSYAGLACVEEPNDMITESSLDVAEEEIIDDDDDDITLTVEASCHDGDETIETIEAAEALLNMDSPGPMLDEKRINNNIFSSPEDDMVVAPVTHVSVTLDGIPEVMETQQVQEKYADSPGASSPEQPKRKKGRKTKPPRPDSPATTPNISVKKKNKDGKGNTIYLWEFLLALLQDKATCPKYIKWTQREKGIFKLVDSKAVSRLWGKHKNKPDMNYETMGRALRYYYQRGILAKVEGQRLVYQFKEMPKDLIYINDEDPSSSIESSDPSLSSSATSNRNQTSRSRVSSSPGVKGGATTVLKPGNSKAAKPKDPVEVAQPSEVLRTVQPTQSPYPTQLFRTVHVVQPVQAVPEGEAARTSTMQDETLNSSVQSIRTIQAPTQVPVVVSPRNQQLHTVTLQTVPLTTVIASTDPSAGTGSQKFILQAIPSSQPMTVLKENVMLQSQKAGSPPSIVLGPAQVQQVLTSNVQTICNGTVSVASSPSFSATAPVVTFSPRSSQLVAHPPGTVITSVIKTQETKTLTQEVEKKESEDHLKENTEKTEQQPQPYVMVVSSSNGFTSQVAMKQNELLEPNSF", "how_it_was_run": "as §1"}, "[7]": {"molecular_target": "T6, ETS2 (Homo sapiens, UniProt P15036 1-469)", "T6 sequence": "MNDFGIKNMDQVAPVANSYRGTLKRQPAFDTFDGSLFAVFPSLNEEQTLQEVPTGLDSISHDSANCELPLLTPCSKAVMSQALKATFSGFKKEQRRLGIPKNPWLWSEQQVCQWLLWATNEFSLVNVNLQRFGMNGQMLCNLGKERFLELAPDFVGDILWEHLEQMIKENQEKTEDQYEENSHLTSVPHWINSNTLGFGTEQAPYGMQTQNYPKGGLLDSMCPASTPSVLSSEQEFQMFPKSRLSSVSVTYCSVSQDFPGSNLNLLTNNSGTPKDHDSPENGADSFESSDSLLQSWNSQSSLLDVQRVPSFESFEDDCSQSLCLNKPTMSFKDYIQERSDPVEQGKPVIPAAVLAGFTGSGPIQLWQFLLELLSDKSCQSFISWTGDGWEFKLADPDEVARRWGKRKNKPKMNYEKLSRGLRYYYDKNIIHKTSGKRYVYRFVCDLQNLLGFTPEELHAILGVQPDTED", "how_it_was_run": "as §1"}, "[8]": {"molecular_target": "SPIB (Homo sapiens, UniProt Q01892 1-262)", "sequence (Q01892 whole entry)": "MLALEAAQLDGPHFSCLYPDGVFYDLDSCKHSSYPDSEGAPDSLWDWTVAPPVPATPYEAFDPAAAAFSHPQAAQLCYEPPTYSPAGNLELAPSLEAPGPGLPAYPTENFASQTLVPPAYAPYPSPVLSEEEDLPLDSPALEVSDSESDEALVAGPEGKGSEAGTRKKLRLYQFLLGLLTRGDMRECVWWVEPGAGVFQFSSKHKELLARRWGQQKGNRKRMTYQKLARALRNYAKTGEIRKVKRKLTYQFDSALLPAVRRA", "how_it_was_run": "as §1"}, "[9]": {"molecular_target": "T7, ERF (Homo sapiens, UniProt P50548 1-548)", "T7 sequence": "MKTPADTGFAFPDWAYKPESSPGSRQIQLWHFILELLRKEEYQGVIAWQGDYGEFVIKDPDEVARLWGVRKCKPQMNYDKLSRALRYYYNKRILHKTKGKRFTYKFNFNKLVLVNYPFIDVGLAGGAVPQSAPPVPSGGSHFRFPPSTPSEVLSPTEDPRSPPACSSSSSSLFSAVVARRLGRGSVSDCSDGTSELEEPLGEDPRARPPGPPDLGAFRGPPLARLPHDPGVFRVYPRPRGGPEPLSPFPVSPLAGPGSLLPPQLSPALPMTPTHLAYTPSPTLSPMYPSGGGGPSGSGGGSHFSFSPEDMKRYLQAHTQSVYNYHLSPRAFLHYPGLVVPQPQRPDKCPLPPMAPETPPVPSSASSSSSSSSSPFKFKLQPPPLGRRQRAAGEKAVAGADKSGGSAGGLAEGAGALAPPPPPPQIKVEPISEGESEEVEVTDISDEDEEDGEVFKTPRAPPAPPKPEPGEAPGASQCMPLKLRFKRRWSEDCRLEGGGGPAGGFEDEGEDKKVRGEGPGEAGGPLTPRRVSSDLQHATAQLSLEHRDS", "how_it_was_run": "as §1"}, "[10]": {"molecular_target": "SPI1 (Homo sapiens, UniProt P17947 1-270)", "how_it_was_run": "as §1"}, "[11]": {"molecular_target": "ETV1 (Homo sapiens, UniProt P50549 1-477)", "sequence (P50549 whole entry)": "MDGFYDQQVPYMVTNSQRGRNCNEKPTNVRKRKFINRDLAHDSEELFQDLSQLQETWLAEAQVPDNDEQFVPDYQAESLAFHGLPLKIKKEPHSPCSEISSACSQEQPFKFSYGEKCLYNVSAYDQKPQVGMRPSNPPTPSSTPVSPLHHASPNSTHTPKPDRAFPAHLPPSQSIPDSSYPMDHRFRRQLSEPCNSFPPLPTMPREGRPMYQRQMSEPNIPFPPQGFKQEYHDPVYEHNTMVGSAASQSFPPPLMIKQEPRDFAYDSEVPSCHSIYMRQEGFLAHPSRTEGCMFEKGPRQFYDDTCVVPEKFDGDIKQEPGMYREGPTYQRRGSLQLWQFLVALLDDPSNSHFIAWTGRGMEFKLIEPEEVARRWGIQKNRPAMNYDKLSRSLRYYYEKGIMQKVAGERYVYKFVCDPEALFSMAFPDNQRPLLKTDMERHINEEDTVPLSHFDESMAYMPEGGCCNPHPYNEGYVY", "how_it_was_run": "as §1"}, "[12]": {"molecular_target": "T8, ETV3L (Homo sapiens, UniProt Q6ZN32 1-361)", "T8 sequence": "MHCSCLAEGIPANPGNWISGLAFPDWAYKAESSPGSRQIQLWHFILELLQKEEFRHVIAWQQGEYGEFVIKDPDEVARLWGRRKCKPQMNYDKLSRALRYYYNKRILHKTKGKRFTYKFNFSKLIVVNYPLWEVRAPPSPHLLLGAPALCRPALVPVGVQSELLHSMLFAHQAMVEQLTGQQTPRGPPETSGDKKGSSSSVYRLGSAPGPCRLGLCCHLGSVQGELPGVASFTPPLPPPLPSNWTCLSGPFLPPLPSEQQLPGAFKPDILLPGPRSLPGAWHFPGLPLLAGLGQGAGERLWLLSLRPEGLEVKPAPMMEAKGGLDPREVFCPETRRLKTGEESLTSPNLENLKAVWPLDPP", "how_it_was_run": "as §1"}, "[13]": {"molecular_target": "ETV6 (Homo sapiens, UniProt P41212 1-452)", "sequence (P41212 whole entry)": "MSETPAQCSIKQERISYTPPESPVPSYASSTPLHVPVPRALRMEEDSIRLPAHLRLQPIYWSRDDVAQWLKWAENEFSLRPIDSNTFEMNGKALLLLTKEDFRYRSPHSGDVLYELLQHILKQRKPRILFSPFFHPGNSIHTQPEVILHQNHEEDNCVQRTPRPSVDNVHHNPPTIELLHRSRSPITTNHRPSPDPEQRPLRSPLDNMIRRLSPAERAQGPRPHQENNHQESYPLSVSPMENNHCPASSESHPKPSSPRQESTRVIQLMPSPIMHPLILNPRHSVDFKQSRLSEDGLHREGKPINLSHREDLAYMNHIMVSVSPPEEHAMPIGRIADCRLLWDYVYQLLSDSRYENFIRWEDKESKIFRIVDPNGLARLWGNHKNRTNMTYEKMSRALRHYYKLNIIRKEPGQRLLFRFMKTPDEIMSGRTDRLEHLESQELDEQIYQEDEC", "how_it_was_run": "as §1"}, "[14]": {"molecular_target": "T9, SPIC (Homo sapiens, UniProt Q8N5J4 1-248)", "T9 sequence": "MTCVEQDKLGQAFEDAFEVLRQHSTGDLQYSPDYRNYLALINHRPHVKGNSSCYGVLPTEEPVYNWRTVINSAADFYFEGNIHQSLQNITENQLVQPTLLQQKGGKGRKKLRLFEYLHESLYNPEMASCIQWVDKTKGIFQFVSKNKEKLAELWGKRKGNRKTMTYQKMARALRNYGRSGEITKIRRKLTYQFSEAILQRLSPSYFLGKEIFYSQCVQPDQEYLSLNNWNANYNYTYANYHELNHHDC", "how_it_was_run": "as §1"}},
  "data": [
    {"sequence": "TCGAGT", "values": [
      {"measurement": "binding signal", "setting": "[1]", "result": "1 fold enrichment (6-mer frequency, TF over GST control)"}
    ]},
    {"sequence": "CGGATT", "values": [
      {"measurement": "binding signal", "setting": "[2]", "result": "1 fold enrichment (6-mer frequency, TF over GST control)"},
      {"measurement": "binding signal", "setting": "[3]", "result": "1.44 fold enrichment (6-mer frequency, TF over GST control)"},
      {"measurement": "binding signal", "setting": "[4]", "result": "1.01 fold enrichment (6-mer frequency, TF over GST control)"},
      {"measurement": "binding signal", "setting": "[5]", "result": "1.04 fold enrichment (6-mer frequency, TF over GST control)"}
    ]},
    {"sequence": "TTCAGA", "values": [
      {"measurement": "binding signal", "setting": "[2]", "result": "1.02 fold enrichment (6-mer frequency, TF over GST control)"}
    ]},
    {"sequence": "GGCTTT", "values": [
      {"measurement": "binding signal", "setting": "[6]", "result": "1.04 fold enrichment (6-mer frequency, TF over GST control)"},
      {"measurement": "binding signal", "setting": "[7]", "result": "1.03 fold enrichment (6-mer frequency, TF over GST control)"}
    ]},
    {"sequence": "GAATGG", "values": [
      {"measurement": "binding signal", "setting": "[8]", "result": "1.06 fold enrichment (6-mer frequency, TF over GST control)"}
    ]},
    {"sequence": "TTTAGA", "values": [
      {"measurement": "binding signal", "setting": "[9]", "result": "1.08 fold enrichment (6-mer frequency, TF over GST control)"}
    ]},
    {"sequence": "CTAGAC", "values": [
      {"measurement": "binding signal", "setting": "[1]", "result": "1.01 fold enrichment (6-mer frequency, TF over GST control)"},
      {"measurement": "binding signal", "setting": "[6]", "result": "1.09 fold enrichment (6-mer frequency, TF over GST control)"}
    ]},
    {"sequence": "GTGGAT", "values": [
      {"measurement": "binding signal", "setting": "[2]", "result": "1 fold enrichment (6-mer frequency, TF over GST control)"},
      {"measurement": "binding signal", "setting": "[10]", "result": "1.06 fold enrichment (6-mer frequency, TF over GST control)"}
    ]},
    {"sequence": "CAAAGA", "values": [
      {"measurement": "binding signal", "setting": "[6]", "result": "1.01 fold enrichment (6-mer frequency, TF over GST control)"},
      {"measurement": "binding signal", "setting": "[11]", "result": "1.02 fold enrichment (6-mer frequency, TF over GST control)"}
    ]},
    {"sequence": "GGATTC", "values": [
      {"measurement": "binding signal", "setting": "[12]", "result": "1.02 fold enrichment (6-mer frequency, TF over GST control)"}
    ]},
    {"sequence": "AGGATT", "values": [
      {"measurement": "binding signal", "setting": "[12]", "result": "1.03 fold enrichment (6-mer frequency, TF over GST control)"}
    ]},
    {"sequence": "GGAAAG", "values": [
      {"measurement": "binding signal", "setting": "[4]", "result": "1.12 fold enrichment (6-mer frequency, TF over GST control)"},
      {"measurement": "binding signal", "setting": "[5]", "result": "1 fold enrichment (6-mer frequency, TF over GST control)"},
      {"measurement": "binding signal", "setting": "[13]", "result": "1.06 fold enrichment (6-mer frequency, TF over GST control)"}
    ]},
    {"sequence": "TTCGGG", "values": [
      {"measurement": "binding signal", "setting": "[5]", "result": "1.03 fold enrichment (6-mer frequency, TF over GST control)"}
    ]},
    {"sequence": "GCATGC", "values": [
      {"measurement": "binding signal", "setting": "[14]", "result": "1.07 fold enrichment (6-mer frequency, TF over GST control)"}
    ]}
  ]
}
